Records with an inconclusive call do not appear. Entries that show only a call come without a potency. Calls of active or inactive are those of the source. Unless noted, calls come from the whole dose curve; as a rule, active = well fitted curve in the direction sought with a large enough effect in the repeat runs; inconclusive = weak or mixed curves; inactive = no such curve, though single readings can be large; an effect the other way counts as inactive or inconclusive.
Legend:
[1] = qHTS assay to identify small molecule agonists of the RXR signaling pathway - cell viability counter screen (AID 1159529);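 note: HEK 293T cells carrying an RXR-alpha UAS beta-lactamase reporter; series mostly up to about 77 µM; nearly all actives have a fitted effect of over 50% in size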
Summary of the method: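 HEK 293T RXRa-bla cells, 2% CS-FBS; 5 h settle; cpd 16 h 37 C, 5% CO2; CellTiter-Glo 30 min RT, luminescence. Tetraoctyl ammonium bromide as positive control.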

[2] = qHTS assay to identify small molecule antagonists of the retinoid acid receptor (RAR) signaling pathway - cell viability counter screen (AID 1159551); note: nearly all actives have a fitted effect of over 35% in size
Summary of the method: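 In this counter screen, the RARE-luciferase line C3RL4 was exposed for 6 h at 37 C and 5% CO2 to compounds with retinol at 1 uM final. Cellular ATP, read by luminescence, served as the viability measure.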

[3] = qHTS assay to identify small molecule antagonists of the retinoic acid receptor (RAR) signaling pathway (AID 1159552; note: nearly all actives have a fitted effect of over 50% in size)
Summary of the method: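 Cells of the C3RL4 line were seeded, incubated overnight, then dosed with compounds in DMSO followed immediately by retinol (1 uM final). Six hours later luciferase detection reagent went in; signal was measured after 30 min at RT.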

[4] = qHTS assay to identify small molecule antagonists of the estrogen related receptor (ERR) signaling pathway - cell viability counter screen (AID 1224818); note: series mostly up to about 46 µM
Summary of the method: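 Viability of ERR cells, CellTiter-Fluor fluorescence; 17.5 h compound exposure at 37 C, DMSO vehicle; 30 min reagent incubation at 37 C/5% CO2.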

[5] = qHTS assay to identify small molecule antagonists of the estrogen related receptor signaling pathway with the pleiotropic PPARgamma coactivator (PGC) cell viability counter screen (AID 1224822; note: series mostly up to about 46 µM)
Summary of the method: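 17.5 h compound treatment of PGC/ERR cells at 37 C; readout CellTiter-Fluor fluorescence; run alongside the PGC/ERR antagonist screen to flag cytotoxic compounds.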

[6] = qHTS assay to identify small molecule agonists of the retinoic acid receptor (RAR) signaling pathway (AID 1159553)
Summary of the method: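 In this cell-based screen, 1,000 C3RL4 cells per well were cultured overnight, dosed with test chemicals in DMSO for 6 hr, and assessed for RARE luciferase luminescence.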

[7] = qHTS assay to identify small molecule antagonists of the estrogen related receptor (ERR) signaling pathway (AID 1224819;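 note: luminescence from an ERR-driven luciferase reporter measured with One-Glo reagent; series mostly up to about 46 µM; nearly all actives have a fitted effect of over 50% in size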)
Summary of the method: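 Seed ERR cells 2,000/well; rest 6 h at 37 C/5% CO2; pin compounds in DMSO; incubate 18 h at 37 C; add One-Glo; wait 30 min at room temperature; measure luminescence.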

[8] = qHTS assay to identify small molecule agonists of the estrogen related receptor (ERR) signaling pathway (AID 1224820)
Summary of the method: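 Luminescence readout (One-Glo, 30 min RT) from NTP-supplied ERR cell line exposed to compounds for 18 h at 37 C. Cells seeded 2,000 per well and pre-incubated 6 h before pin-tool compound transfer.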

[9] = test system: estrogen-related receptor alpha (ERRalpha) with PGC-1alpha coactivator, human; assay: qHTS assay to identify small molecule antagonists of the estrogen related receptor signaling pathway with the pleiotropic PPARgamma coactivator (PGC) (AID 1224821; calls by dose curve;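 note: series mostly up to about 46 µM; lower luminescence signal means antagonism of PGC/ERR signalling; nearly all actives have a fitted effect of over 50% in size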)
Summary of the method: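 PGC/ERR reporter cells; 6 h pre-incubation 37 C/5% CO2; pin-tool compound in DMSO, 18 h 37 C; One-Glo added, 30 min RT; luminescence read. qHTS antagonist mode.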

Which outcome [1] does the source give for `CCn1ccc(NS(=O)(=O)c2ccc(N)cc2)nc1=O` here?
The outcome was “inactive”.

And the outcome [2]?
Its outcome is “inactive”.

Which outcome [2] does the source give for `CCCCOCCOC(=O)COc1nc(Cl)c(Cl)cc1Cl` here?
Its outcome is “inactive”.

What about the outcome [3] of the same molecule?
Its outcome is “inactive”.

For `O=C(c1ccc(O)cc1)c1ccc(O)c(O)c1O`, which outcome [1] is on record?
Its outcome is “inactive”.

What about the outcome [2] of the same molecule?
The outcome was “inactive”.

What about the outcome [3] of the same molecule?
The outcome was “inactive”.

For `CN(C)CCOCCO`, which outcome [1] is on record?
The outcome was “inactive”.

What about the outcome [2] of the same molecule?
Its outcome is “inactive”.

Which results are given for `CCCCNc1ccc(C(=O)OCCN(C)C)cc1`?
outcome [1]: inactive; outcome [2]: inactive; outcome [3]: inactive; outcome [4]: inactive; outcome [5]: inactive

What does the source list for `ClCCCl`?
outcome [1]: inactive; outcome [2]: inactive

With `O=S(=O)(O)c1cc(O)c2ccc(Nc3ccccc3)cc2c1` as the molecule, how does the outcome [1] read?
Its outcome is “inactive”.

What about the outcome [2] of the same molecule?
The outcome was “inactive”.

And the outcome [3]?
Its outcome is “inactive”.

Which outcome [1] does the source give for `CC(C)C(=O)OCCc1ccccc1` here?
The outcome was “inactive”.

What about the outcome [2] of the same molecule?
The outcome was “inactive”.

What about the outcome [3] of the same molecule?
Its outcome is “inactive”.

And the Potency [6]?
The Potency was “inactive”.

For `C=C(C)C(=O)OCCN(CC)CC`, which outcome [2] is on record?
Its outcome is “inactive”.

Which results are given for `CO[C@@H]1[C@@H](OC(N)=O)[C@@H](O)[C@H](Oc2ccc3c(O)c(NC(=O)c4ccc(O)c(CC=C(C)C)c4)c(=O)oc3c2C)OC1(C)C`?
outcome [1]: inactive; outcome [2]: inactive

Which results are given for `OCCCCC(O)CO` (configuration not stated)?
outcome [1]: inactive; outcome [2]: inactive; Potency [6]: inactive

With `O=C(O)c1cc(Cl)cc([N+](=O)[O-])c1Cl` as the molecule, how does the outcome [2] read?
Its outcome is “inactive”.

What about the outcome [3] of the same molecule?
Its outcome is “inactive”.

With `Cc1cccc(C)c1NC(=O)c1ccccc1C(=O)O` as the molecule, how does the outcome [1] read?
The outcome was “inactive”.

What about the outcome [2] of the same molecule?
The outcome was “inactive”.

Which results are given for `COc1cc2c(cc1OC)C(=O)CC2`?
outcome [1]: inactive; outcome [2]: inactive

Which outcome [1] does the source give for `O=C(O)Cc1ccc(Cl)cc1Cl` here?
Its outcome is “inactive”.

And the outcome [2]?
The outcome was “inactive”.

And the outcome [3]?
The outcome was “inactive”.

With `CC(=O)c1sc(C)nc1C` as the molecule, how does the outcome [1] read?
The outcome was “inactive”.

What about the outcome [2] of the same molecule?
The outcome was “inactive”.

For `CN1C(C)(C)CCCC1(C)C`, which outcome [1] is on record?
The outcome was “inactive”.

And the outcome [2]?
Its outcome is “inactive”.

What about the Potency [6] of the same molecule?
The Potency was “inactive”.

Which outcome [1] does the source give for `CC(C)=O` here?
Its outcome is “inactive”.

And the outcome [2]?
Its outcome is “inactive”.

And the Potency [6]?
Its Potency is “inactive”.

Which results are given for `COc1ccc(Br)c(C)c1`?
outcome [1]: inactive; outcome [2]: inactive

With `C[Si](C)(C)C` as the molecule, how does the outcome [2] read?
The outcome was “inactive”.

For `O=C(CS(=O)Cc1ccco1)NC/C=C\COc1cc(CN2CCCCC2)ccn1` (configuration not stated), which outcome [1] is on record?
The outcome was “inactive”.

And the outcome [2]?
The outcome was “inactive”.

Which results are given for `COc1ccc(-c2cc(=O)c3c(O)cc(O[C@@H]4O[C@H](CO[C@@H]5O[C@@H](C)[C@H](O)[C@@H](O)[C@H]5O)[C@@H](O)[C@H](O)[C@H]4O)cc3o2)cc1O`?
outcome [1]: inactive; outcome [2]: inactive; outcome [3]: inactive; Potency [6]: inactive

Which outcome [1] does the source give for `CC(C)CCCC(C)(C)O` here?
The outcome was “inactive”.

What about the outcome [2] of the same molecule?
The outcome was “inactive”.

Which results are given for `CCN(CC)CC(=O)Nc1c(C)cccc1C`?
outcome [1]: inactive; outcome [2]: inactive; Potency [6]: inactive; outcome [4]: inactive; outcome [7]: inactive; outcome [8]: inactive; outcome [9]: inactive; outcome [5]: inactive

With `c1ccc2nccnc2c1` as the molecule, how does the outcome [1] read?
Its outcome is “inactive”.

What about the outcome [2] of the same molecule?
The outcome was “inactive”.

Source: PubChem BioAssay (Tox21)
